What was measured:
[1] = biological target: Mast/stem cell growth factor receptor Kit (Homo sapiens) (UniProt P10721); settings: at 1 µM
[2] = test system: Mast/stem cell growth factor receptor Kit (Homo sapiens), P10721 [D816V]; settings: at 0.1 µM
[3] = test system: Mast/stem cell growth factor receptor Kit (Homo sapiens), P10721 [D816V]; settings: at 1 µM
[4] = test system: Mast/stem cell growth factor receptor Kit (Homo sapiens), P10721 [T670I]; settings: at 0.1 µM
[5] = test system: Mast/stem cell growth factor receptor Kit (Homo sapiens), P10721 [T670I]; settings: at 1 µM
[6] = test system: Mast/stem cell growth factor receptor Kit (Homo sapiens), P10721 [V560G]; settings: at 0.1 µM
Chain of Mast/stem cell growth factor receptor Kit (Homo sapiens), P10721 [V560G] (P10721 whole entry V560G): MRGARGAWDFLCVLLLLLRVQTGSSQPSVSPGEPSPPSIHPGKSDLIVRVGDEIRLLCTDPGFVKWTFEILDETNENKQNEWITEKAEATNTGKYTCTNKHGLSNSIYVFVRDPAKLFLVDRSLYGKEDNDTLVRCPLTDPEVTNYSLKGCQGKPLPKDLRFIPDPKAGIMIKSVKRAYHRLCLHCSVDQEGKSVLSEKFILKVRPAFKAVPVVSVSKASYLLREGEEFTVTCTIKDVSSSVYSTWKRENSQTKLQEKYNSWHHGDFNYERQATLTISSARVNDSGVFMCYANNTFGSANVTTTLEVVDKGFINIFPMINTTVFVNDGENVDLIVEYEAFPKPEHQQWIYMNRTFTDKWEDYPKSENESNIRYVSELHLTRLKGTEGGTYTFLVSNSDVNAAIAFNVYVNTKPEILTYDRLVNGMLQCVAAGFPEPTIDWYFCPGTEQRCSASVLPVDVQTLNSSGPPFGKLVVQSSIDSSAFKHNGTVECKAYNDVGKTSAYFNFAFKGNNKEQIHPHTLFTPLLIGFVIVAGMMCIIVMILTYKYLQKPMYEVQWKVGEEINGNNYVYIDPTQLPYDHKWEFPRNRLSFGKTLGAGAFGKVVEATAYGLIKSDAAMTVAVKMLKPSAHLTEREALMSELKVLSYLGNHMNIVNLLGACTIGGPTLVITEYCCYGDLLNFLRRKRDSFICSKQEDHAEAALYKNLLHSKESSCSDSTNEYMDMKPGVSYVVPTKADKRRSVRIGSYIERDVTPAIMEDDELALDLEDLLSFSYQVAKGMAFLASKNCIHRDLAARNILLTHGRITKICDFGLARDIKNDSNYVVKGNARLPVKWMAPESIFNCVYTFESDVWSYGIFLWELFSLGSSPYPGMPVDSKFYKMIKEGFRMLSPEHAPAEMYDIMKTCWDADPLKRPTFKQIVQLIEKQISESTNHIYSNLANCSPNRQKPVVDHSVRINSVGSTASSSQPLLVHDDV

[7] = test system: Mast/stem cell growth factor receptor Kit (Homo sapiens), P10721 [V560G]; settings: at 1 µM
[8] = biological target: Tyrosine-protein kinase Lck (Homo sapiens) (UniProt P06239); settings: at 0.1 µM
Chain of Tyrosine-protein kinase Lck (Homo sapiens) (P06239 2-509 limits assumed): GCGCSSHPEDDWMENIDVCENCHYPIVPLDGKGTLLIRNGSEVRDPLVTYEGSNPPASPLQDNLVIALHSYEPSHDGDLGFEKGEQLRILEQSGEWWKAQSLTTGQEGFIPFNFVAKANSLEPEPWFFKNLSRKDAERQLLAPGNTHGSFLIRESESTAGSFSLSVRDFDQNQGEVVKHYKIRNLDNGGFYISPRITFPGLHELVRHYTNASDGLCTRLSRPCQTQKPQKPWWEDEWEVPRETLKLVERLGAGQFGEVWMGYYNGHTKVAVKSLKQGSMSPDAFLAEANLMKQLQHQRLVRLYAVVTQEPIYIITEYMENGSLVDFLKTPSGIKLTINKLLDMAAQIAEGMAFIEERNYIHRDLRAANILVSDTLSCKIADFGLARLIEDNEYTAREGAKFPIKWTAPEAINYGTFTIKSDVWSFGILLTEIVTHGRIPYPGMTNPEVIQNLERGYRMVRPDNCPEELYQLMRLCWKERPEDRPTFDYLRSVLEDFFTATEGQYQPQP

[9] = biological target: Tyrosine-protein kinase Lck (Homo sapiens) (UniProt P06239); settings: at 1 µM
[10] = biological target: Leukocyte tyrosine kinase receptor (Homo sapiens) (UniProt P29376); settings: at 0.1 µM
Chain of Leukocyte tyrosine kinase receptor (Homo sapiens) (P29376 whole entry): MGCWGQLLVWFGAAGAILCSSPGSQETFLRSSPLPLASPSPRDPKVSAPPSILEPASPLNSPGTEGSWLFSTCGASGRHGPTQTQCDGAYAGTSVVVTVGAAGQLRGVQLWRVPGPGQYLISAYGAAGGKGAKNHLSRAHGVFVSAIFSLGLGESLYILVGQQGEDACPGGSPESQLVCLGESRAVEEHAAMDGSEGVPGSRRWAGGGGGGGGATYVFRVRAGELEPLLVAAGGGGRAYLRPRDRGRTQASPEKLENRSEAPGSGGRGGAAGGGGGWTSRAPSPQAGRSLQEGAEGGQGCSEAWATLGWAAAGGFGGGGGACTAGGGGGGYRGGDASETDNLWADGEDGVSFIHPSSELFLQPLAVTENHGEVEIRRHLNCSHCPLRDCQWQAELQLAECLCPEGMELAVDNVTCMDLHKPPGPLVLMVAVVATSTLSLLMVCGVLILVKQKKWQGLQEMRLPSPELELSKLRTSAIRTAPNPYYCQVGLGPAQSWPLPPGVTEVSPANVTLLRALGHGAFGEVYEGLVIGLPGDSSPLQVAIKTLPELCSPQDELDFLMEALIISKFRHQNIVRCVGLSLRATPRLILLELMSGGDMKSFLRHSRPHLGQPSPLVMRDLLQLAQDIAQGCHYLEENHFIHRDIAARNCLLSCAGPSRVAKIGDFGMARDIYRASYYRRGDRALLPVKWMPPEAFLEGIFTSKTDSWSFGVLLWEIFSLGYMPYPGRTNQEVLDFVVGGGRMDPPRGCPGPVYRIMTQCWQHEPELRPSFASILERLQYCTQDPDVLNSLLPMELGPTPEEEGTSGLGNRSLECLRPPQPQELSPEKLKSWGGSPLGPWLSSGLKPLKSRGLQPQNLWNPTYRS

[11] = biological target: Leukocyte tyrosine kinase receptor (Homo sapiens) (UniProt P29376); settings: at 1 µM
[12] = biological target: Tyrosine-protein kinase Lyn (Homo sapiens) (UniProt P07948); settings: at 0.1 µM
Chain of Tyrosine-protein kinase Lyn (Homo sapiens) (P07948 2-512 limits assumed): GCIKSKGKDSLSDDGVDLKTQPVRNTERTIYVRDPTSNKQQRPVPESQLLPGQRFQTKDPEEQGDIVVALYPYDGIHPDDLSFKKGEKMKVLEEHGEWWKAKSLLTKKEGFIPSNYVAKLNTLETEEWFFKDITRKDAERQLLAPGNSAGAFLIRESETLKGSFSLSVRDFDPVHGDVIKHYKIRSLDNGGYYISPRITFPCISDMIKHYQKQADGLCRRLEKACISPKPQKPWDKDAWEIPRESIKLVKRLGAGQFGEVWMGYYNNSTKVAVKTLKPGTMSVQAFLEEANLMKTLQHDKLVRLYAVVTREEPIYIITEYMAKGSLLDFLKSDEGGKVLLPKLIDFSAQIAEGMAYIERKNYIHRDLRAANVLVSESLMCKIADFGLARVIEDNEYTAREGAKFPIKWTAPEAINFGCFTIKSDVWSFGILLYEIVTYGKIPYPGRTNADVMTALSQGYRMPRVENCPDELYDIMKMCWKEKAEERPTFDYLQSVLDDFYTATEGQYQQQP

[13] = biological target: Tyrosine-protein kinase Lyn (Homo sapiens) (UniProt P07948); settings: at 1 µM
[14] = biological target: Tyrosine-protein kinase Lyn (Homo sapiens) (UniProt P07948); settings: at 0.1 µM; remark: listed apart in the source
[15] = biological target: Tyrosine-protein kinase Lyn (Homo sapiens) (UniProt P07948); settings: at 1 µM; remark: listed apart in the source
[16] = biological target: T1, Tyrosine-protein kinase Mer (Homo sapiens) (UniProt Q12866); settings: at 0.1 µM
T1 sequence (whole entry): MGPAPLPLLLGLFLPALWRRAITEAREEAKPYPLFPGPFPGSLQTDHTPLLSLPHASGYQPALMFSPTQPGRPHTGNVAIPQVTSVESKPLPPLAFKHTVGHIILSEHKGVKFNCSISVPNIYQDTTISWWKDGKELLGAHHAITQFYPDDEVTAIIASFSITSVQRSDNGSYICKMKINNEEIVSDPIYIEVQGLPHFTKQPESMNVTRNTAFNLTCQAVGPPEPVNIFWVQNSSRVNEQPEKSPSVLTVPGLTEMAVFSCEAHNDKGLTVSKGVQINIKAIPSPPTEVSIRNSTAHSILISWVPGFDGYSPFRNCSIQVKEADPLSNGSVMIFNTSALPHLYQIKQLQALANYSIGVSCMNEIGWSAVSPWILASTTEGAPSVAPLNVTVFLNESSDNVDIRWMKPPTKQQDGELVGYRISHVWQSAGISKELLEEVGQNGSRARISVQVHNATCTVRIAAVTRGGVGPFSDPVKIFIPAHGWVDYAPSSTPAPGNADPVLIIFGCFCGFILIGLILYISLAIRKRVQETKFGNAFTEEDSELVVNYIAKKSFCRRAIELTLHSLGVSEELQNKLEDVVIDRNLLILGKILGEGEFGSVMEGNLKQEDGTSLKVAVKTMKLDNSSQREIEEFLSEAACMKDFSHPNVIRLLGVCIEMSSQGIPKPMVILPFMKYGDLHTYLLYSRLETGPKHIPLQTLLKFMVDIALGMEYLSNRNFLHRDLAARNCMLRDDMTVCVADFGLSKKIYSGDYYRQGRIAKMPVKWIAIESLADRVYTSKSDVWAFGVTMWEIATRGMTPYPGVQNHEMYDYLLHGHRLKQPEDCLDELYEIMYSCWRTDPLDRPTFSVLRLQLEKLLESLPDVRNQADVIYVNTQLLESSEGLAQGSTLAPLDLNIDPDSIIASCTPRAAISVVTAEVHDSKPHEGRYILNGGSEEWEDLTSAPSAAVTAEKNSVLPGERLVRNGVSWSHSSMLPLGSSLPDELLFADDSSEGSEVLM

[17] = biological target: T1, Tyrosine-protein kinase Mer (Homo sapiens); settings: at 1 µM
[18] = biological target: Hepatocyte growth factor receptor (Homo sapiens) (UniProt P08581); settings: at 0.1 µM
Chain of Hepatocyte growth factor receptor (Homo sapiens) (P08581 whole entry): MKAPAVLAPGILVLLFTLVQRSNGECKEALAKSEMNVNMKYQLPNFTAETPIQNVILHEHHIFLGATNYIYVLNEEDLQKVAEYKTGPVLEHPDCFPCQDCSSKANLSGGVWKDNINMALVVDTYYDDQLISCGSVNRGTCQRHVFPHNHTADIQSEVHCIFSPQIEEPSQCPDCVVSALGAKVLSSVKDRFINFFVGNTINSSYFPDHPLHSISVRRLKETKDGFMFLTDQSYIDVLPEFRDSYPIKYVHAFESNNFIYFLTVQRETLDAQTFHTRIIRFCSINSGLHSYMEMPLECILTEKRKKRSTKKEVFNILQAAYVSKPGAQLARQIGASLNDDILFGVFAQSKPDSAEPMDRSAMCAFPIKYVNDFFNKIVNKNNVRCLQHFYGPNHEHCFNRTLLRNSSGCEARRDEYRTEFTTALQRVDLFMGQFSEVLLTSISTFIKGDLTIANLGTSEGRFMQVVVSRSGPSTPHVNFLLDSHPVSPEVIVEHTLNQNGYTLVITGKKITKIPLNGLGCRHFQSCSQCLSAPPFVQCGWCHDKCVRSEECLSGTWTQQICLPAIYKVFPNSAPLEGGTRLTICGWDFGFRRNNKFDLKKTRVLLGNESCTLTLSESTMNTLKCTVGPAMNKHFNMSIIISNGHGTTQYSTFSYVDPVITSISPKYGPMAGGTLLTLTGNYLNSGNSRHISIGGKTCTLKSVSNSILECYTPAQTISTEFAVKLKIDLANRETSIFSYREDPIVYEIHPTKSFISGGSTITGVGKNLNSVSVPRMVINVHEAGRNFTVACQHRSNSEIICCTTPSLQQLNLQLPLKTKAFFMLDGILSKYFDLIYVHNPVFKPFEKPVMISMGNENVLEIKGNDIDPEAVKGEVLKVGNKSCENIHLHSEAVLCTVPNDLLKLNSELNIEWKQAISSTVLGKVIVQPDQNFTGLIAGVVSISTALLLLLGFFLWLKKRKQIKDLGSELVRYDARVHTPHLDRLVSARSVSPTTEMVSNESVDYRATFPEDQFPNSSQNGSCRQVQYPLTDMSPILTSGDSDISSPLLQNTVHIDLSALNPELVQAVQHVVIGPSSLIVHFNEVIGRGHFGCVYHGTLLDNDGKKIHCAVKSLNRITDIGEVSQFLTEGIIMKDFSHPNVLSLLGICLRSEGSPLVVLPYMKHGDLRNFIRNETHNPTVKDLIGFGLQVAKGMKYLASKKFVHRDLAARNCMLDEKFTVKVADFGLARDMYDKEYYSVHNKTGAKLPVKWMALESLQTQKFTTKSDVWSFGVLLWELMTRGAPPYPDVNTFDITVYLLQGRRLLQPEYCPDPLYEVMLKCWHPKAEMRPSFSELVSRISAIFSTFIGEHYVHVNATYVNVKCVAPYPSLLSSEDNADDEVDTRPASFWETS

[19] = biological target: Hepatocyte growth factor receptor (Homo sapiens) (UniProt P08581); settings: at 1 µM
[20] = biological target: T2, Muscle, skeletal receptor tyrosine-protein kinase (Homo sapiens) (UniProt O15146); settings: at 0.1 µM;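 note: values are mean inhibition of MuSK from the GSK PKIS kinase screening panel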
T2 sequence (whole entry): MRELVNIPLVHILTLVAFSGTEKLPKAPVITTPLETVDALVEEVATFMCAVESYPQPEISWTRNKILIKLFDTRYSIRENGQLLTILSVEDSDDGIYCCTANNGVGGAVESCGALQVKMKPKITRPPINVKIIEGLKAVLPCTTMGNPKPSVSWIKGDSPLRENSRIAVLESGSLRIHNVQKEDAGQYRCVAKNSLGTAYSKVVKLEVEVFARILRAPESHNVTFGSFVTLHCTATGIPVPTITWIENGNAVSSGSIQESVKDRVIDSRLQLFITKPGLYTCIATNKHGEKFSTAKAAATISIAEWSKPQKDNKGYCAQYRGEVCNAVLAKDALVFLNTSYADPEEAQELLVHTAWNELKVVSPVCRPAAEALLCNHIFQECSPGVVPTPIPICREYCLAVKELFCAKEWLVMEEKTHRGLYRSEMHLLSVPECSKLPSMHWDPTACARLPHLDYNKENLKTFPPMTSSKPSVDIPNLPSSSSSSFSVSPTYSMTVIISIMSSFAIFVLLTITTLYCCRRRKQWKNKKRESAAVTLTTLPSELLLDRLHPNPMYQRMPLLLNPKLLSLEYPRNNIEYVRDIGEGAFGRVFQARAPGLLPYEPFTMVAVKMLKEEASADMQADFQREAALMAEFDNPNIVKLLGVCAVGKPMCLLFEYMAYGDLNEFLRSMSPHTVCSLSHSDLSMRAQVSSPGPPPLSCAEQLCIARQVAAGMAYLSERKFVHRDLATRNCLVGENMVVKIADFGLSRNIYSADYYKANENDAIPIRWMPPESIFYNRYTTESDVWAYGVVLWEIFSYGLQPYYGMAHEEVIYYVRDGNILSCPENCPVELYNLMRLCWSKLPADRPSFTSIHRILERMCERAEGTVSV

Chain of Mast/stem cell growth factor receptor Kit (Homo sapiens) (P10721 whole entry): as the sequence (P10721 whole entry V560G) above, with G560V counted along it
Chain of Mast/stem cell growth factor receptor Kit (Homo sapiens), P10721 [T670I] (P10721 whole entry T670I): as the sequence (P10721 whole entry V560G) above, with G560V, T670I counted along it
Chain of Mast/stem cell growth factor receptor Kit (Homo sapiens), P10721 [D816V] (P10721 whole entry D816V): as the sequence (P10721 whole entry V560G) above, with G560V, D816V counted along it

Row | Compound | inhibition [1] | inhibition [2] | inhibition [3] | inhibition [4] | inhibition [5] | inhibition [6] | inhibition [7] | inhibition [8] | inhibition [9] | inhibition [10] | inhibition [11] | inhibition [12] | inhibition [13] | inhibition [14] | inhibition [15] | inhibition [16] | inhibition [17] | inhibition [18] | inhibition [19] | inhibition [20]
1 | Fc1ccc(-c2ncn(C3CCNCC3)c2-c2ccnc(Oc3ccccc3)n2)cc1 | 1.46% | 0.53% | 4.38% | 0.68% | 2.08% | 3.13% | 1.77% | -2.11% | -2.53% | 0.54% | 1.61% | 2.38% | 2.64% | 0.89% | 1.56% | 0.77% | 6.11% | 5.19% | 0.34% | 1.71%
2 | NS(=O)(=O)c1ccc(-c2ccc3c(NC(=O)C4CC4)n[nH]c3c2)cc1 | 1.91% | 3.57% | 0.9% | 4.28% | 4.13% | 2.1% | -1.99% | 2.8% | 4.43% | 1.17% | -0.4% | 2.87% | 3.71% | 1.42% | 3.29% | 0.15% | 4.26% | -4.19% | 0.32% | 3.88%
3 | CCn1c(-c2nonc2N)nc2c(C#CCN)ncc(OCCCN)c21 | 3.33% | -3.56% | 3.48% | -1.86% | 2.2% | 1.17% | 2.93% | 1.94% | 0.46% | -1.04% | -1.19% | 0.47% | 2.24% | 1.28% | 0.49% | 0.13% | 0.01% | 0.78% | 4.36% | 2.41%
4 | COc1cc(C=NNc2ncnc3c2cnn3Cc2ccccc2)ccc1O | -1.55% | -5.85% | 0.6% | -3.69% | -2.85% | 1.99% | 3.94% | 13.2% | 14.2% | -2.98% | -1.02% | 7.35% | 41.8% | 3.91% | 35.4% | 0.56% | 6.34% | -3.62% | 7.19% | -1.07%
5 | CCn1c(-c2nonc2N)nc2c(C#CC(C)(C)O)ncc(OCC3CCNCC3)c21 | 8.48% | 3.82% | 5.6% | 1.76% | 4.21% | 3.17% | 3.26% | -3.71% | -1.12% | 2.4% | 5.07% | 3.39% | 7.23% | 1.8% | 5.79% | 1.17% | 1.7% | 1.64% | 2.5% | 4.04%
6 | Cc1cc(-c2ccco2)cc(C)c1/C=C/c1cncc(-c2nn[nH]n2)c1 | 0.94% | -2.81% | -2.99% | 1.44% | 0.51% | 1.15% | 3.87% | 1.77% | 4.38% | 1.51% | 1.64% | 1.98% | 5.29% | 2.99% | 3.6% | 0.26% | 3.44% | 4.92% | 3.8% | -1.44%
7 | COc1cccc(-n2ncc3c(N/N=C/c4ccncc4)ncnc32)c1 | 57.2% | 2.45% | 12.7% | 9.47% | 46.9% | 0.93% | 10.7% | 41.1% | 84% | 4.93% | 6.38% | 49% | 87.5% | 43.2% | 85% | 6.35% | 39.2% | 18.9% | 49.5% | 11.1%
8 | COc1cc2c(cc1Nc1nc(Nc3ccsc3C(N)=O)c3cc[nH]c3n1)N(C(=O)CN(C)C)CCC2 | – | 0.61% | 2.53% | -0.99% | 3.92% | 1.1% | 8.54% | 2.58% | 6.92% | 93.8% | 94.9% | 3.9% | 5.94% | 2.54% | 2.25% | 1.81% | 6.9% | 6.76% | 7.29% | 3.98%
9 | NC(=O)c1sc(-n2cnc3cc(C(F)(F)F)ccc32)cc1OCc1ccccc1Br | 1.77% | -1.89% | -0.03% | 0.92% | 0.92% | 0.44% | -1.3% | 1.84% | 4.62% | 1.94% | 4.03% | 3.08% | 4.62% | 2.14% | 3.91% | -1.59% | 4.52% | -0.38% | 8.07% | 1.36%
10 | NS(=O)(=O)c1ccc(N/C=C2\C(=O)Nc3ccc4ncsc4c32)cc1 | 90% | 0.89% | 14.5% | 12.1% | 58.9% | 0.83% | 20.2% | 4.26% | 13.2% | 5.19% | 10.4% | 6.6% | 28.3% | 2.87% | 22.1% | 0.39% | 7.72% | 14.9% | 43.3% | 11%
11 | Nc1nonc1-c1nc2cnccc2n1C1CCCCC1 | 20.6% | -4.78% | -1.9% | -2.27% | 13.3% | 1.39% | 3.23% | -0.24% | 0.51% | -0.53% | 2.35% | -2.05% | 1.3% | -1.46% | -0.59% | -0.72% | 1.5% | -2.89% | 7.05% | -1.73%
12 | COc1cccc(COc2cc(-n3cnc4ccccc43)sc2C(N)=O)c1 | -3.97% | -0.07% | -0.97% | -0.12% | -0.76% | -2.2% | -2.16% | 0.12% | -0.7% | 0.36% | 2.93% | -0.93% | -1.31% | -1.21% | -1.14% | -2.89% | -0.86% | 4.83% | 2.86% | -1.3%
13 | CCn1c(-c2nonc2N)nc2c(C#CC(C)(C)O)nc(O[C@@H](CN)c3ccccc3)cc21 | 2.69% | 0.72% | 34.2% | -0.51% | 10.4% | 3.42% | 3.54% | 0.41% | 4.58% | 35.4% | 76.6% | 2.08% | 22.1% | 0.81% | 16.8% | 0.05% | 0.57% | 3.67% | -0.12% | -1.29%
14 | CCn1c(-c2nonc2N)nc2c(C#CC(C)(C)O)ncc(OC[C@@H]3CCCN3)c21 | -2.57% | -1.62% | 4.32% | -1.38% | 1.32% | 0.39% | -1.89% | 1.21% | 3.66% | 0.71% | 2.22% | 2.35% | 1.33% | 1.2% | 1.89% | -0.41% | -0.43% | 5.01% | 5.81% | -2.15%
